# Test results reported in PubChem BioAssay (NCI).
# This is part of a sample that, as a whole, favours compounds with a hit. Of some 83,000 tested, about 20% had one in any assay.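 The endpoint reported here, percent growth, reads 100 for growth as untreated, 0 for no net growth and -100 for all cells dead.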 Unmarked numbers belong to inactive results. Active and inactive are the calls of the source. Rule for the calls: active = growth percent below 10; inactive = the rest.
# Tests used:
# Experiment in all cases: NCI-60 one-dose screen, 48 h (100 = growth as untreated, 0 = no growth, -100 = all killed)
# Conditions in all cases: 10 µM unless noted
# NCI-H23 lung = tested on: NCI-H23 lung
# NCI-H226 lung = tested on: NCI-H226 lung
# NCI-H322M lung = tested on: NCI-H322M lung
# HOP-62 NSCLC = tested on: HOP-62 NSCLC
# NCI-H460 lung = tested on: NCI-H460 lung
# HOP-92 NSCLC = tested on: HOP-92 NSCLC
# NCI-H522 lung = tested on: NCI-H522 lung
# A549/ATCC NSCLC = tested on: A549/ATCC NSCLC
# 786-0 renal = tested on: 786-0 renal
# COLO 205 colon = tested on: COLO 205 colon
# DU-145 prostate = tested on: DU-145 prostate
# K-562 leukemia = tested on: K-562 leukemia
# MALME-3M melanoma = tested on: MALME-3M melanoma
# MDA-MB-231 breast = tested on: MDA-MB-231 breast
# RXF 393 renal = tested on: RXF 393 renal
# SF-268 CNS = tested on: SF-268 CNS
# SF-295 CNS = tested on: SF-295 CNS
# SF-539 CNS = tested on: SF-539 CNS
# UACC-257 melanoma = tested on: UACC-257 melanoma
# M14 melanoma = tested on: M14 melanoma
SMILES,growth (NCI-H23 lung),growth (NCI-H226 lung),growth (NCI-H322M lung),growth (HOP-62 NSCLC),growth (NCI-H460 lung),growth (HOP-92 NSCLC),growth (NCI-H522 lung),growth (A549/ATCC NSCLC),growth (786-0 renal),growth (COLO 205 colon),growth (DU-145 prostate),growth (K-562 leukemia),growth (MALME-3M melanoma),growth (MDA-MB-231 breast),growth (RXF 393 renal),growth (SF-268 CNS),growth (SF-295 CNS),growth (SF-539 CNS),growth (UACC-257 melanoma),growth (M14 melanoma)
COc1cccc(/C=N/NC(=O)c2cnn3c2NC(c2ccccc2)C3)c1Oc1ccccc1 (stereo not given),95.5%,97.7%,102%,74.3%,88%,105%,54.2%,73%,79.8%,79.6%,89.8%,36%,75.3%,90.7%,82.1%,88.3%,63.3%,84%,86.3%,50.2%
O=C1c2ccc3c4c(ccc(c24)C(=O)N1CCCNCc1ccccc1Cl)C(=O)N(CCCNCc1ccccc1Cl)C3=O,-51.9% (active),-57.1% (active),-66.2% (active),-19.8% (active),-52.1% (active),-7.21% (active),-83.1% (active),-84.1% (active),-32.8% (active),-15.9% (active),-86.5% (active),-38.2% (active),-72.9% (active),16.7%,-94.2% (active),-30.2% (active),-52.2% (active),-67.6% (active),-90.6% (active),-56.5% (active)
N/C(=N\C(N)=N\c1nc2ccccc2s1)c1cnccn1,19.8%,22.5%,25.1%,40.2%,11.8%,47%,22.4%,21.1%,23.4%,16.2%,28.2%,17.1%,16.8%,58.1%,-43% (active),26.5%,28%,16%,35.5%,23.2%
N#Cc1c(NC(=O)NCc2ccccc2)sc2c1CCCC2,29%,29.5%,42.2%,40.2%,2.62% (active),42%,21.9%,28.5%,35.6%,10.1%,10.1%,14%,47.5%,18.8%,0.0173% (active),46.9%,21%,-1.85% (active),68%,10.6%
c1ccc2cc(Cn3c(-c4cccc5ccccc45)[n+](Cc4ccc5ccccc5c4)c4c5ccccc5c5ccccc5c43)ccc2c1,-60.8% (active),-66% (active),-25% (active),-85.1% (active),-71.7% (active),-52.3% (active),-64.2% (active),-71.7% (active),-70% (active),-84.9% (active),-96.5% (active),-35.2% (active),-82.6% (active),-72.9% (active),-90.6% (active),-38.2% (active),-83.9% (active),-92.5% (active),-67.2% (active),-63.5% (active)
Cc1nn(-c2ccccc2)c(Oc2c(Cl)cccc2Cl)c1/C=N/N=c1\sc2ccccc2n1C,72.5%,53.3%,82.2%,83.6%,17.4%,60.3%,65.5%,47.5%,50.8%,40.8%,67.7%,28.3%,81.6%,51.3%,54.7%,52.2%,54.3%,49.9%,71.3%,60.8%
O=S(=O)(NCCNc1nccc(-c2c(-c3cccc(O)c3)nc3occn23)n1)c1cccc(F)c1,97.9%,105%,97.3%,121%,95.9%,93%,81.1%,92.6%,91.5%,30.1%,104%,70.8%,4.35% (active),69.4%,91.6%,93.1%,106%,111%,39.7%,35.9%
COc1c(Cl)c2c(c(OC)c1OC)-c1ccc(SC)c(=O)cc1[C@@H](NC(=O)OCC(F)(F)F)CC2,34.1%,16.4%,33.6%,34.3%,2.44% (active),23.4%,17.9%,22.2%,11%,-0.15% (active),-6.54% (active),7.39% (active),34.9%,-1.03% (active),18.7%,27.2%,15%,-19% (active),70.5%,0.43% (active)
CCSCC1CC(O)(c2ccccc2)CC(c2ccc(F)cc2)O1 (stereo not given),26.6%,24.6%,45.4%,26.2%,-30.9% (active),-9.6% (active),53.9%,20.7%,-23.7% (active),-94.8% (active),9.94% (active),11.9%,-17.8% (active),20.6%,-5.44% (active),20%,-14.8% (active),36.5%,35.7%,5.84% (active)
COc1ccc(CNCCN2C(=O)c3ccc4c5c(ccc(c35)C2=O)C(=O)N(CCNCc2ccc(OC)c(OC)c2OC)C4=O)c(OC)c1OC,-42.8% (active),-13.7% (active),-1.94% (active),20%,-21.2% (active),5.62% (active),-78% (active),-39.9% (active),8.05% (active),-10.9% (active),-41.7% (active),-10.8% (active),-73% (active),-8.31% (active),-32.3% (active),-2.06% (active),-44.8% (active),-47.7% (active),-85.1% (active),-58.3% (active)
CCCOc1ccc(/C=N/Nc2cc(C)nc3ccc(Cl)cc23)cc1,75.9%,88.3%,62.1%,75.2%,-37.5% (active),69.2%,86.9%,36.9%,-86.4% (active),-80.7% (active),24.2%,-37% (active),-59% (active),60.1%,-18.9% (active),83.8%,-74.3% (active),-62.6% (active),89.8%,-29.8% (active)
CCCCCCOc1ccc(/C=N/Nc2cc(C)nc3ccc(Cl)cc23)cc1,68.3%,87.8%,14.6%,-51.6% (active),-80% (active),69.5%,-42.9% (active),-43.1% (active),-82.2% (active),-48.4% (active),-49% (active),-20.4% (active),-48.7% (active),-79.9% (active),-94.3% (active),69.9%,-84.3% (active),-86.5% (active),116%,2.01% (active)
O=C(/C=C(/C=C/c1coc2ccccc12)OB(F)F)/C=C/c1coc2ccccc12,93.9%,105%,103%,113%,87.7%,91%,90.6%,91.6%,102%,95.9%,99.1%,72%,94.5%,101%,109%,93.4%,101%,110%,92.3%,96%
COc1cc2oc(-c3cccc(C(=O)Nc4ccc(Cl)cc4)c3)cc(=O)c2c(O)c1OC,72.6%,66.4%,58.4%,0.268% (active),20.5%,10.5%,60.4%,47.5%,38.7%,74%,62.9%,69.4%,68.4%,55.8%,41.3%,28.6%,52%,55%,83.2%,69.8%
CCOC(=O)CCN(CC(C)C)C(=S)Nc1ccccc1,98.8%,107%,107%,120%,107%,110%,101%,101%,101%,113%,108%,103%,102%,106%,122%,104%,101%,100%,102%,99%
